Screening data: PubChem BioAssay, The Scripps Research Institute Molecular Screening Center
FBW7 act: human FBW7 E3 ligase activation, primary screen; Q969H0; AlphaScreen FBW7–phospho-cyclin E peptide binding, activator screen; normalized activity (activation), % at 26.1 µM; 0.13% of 650,000 active; AID 1259310; in the data active = normalized activity above about 1.9%;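 also: purified mutant Fbw7 with reduced substrate affinity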
GPR151 activ: human GPR151 activation. Q8TDV0. PathHunter beta-arrestin GPR151 cells, luminescence. activation, % at 11.2 µM. 1% of 650,000 active. AID 1508602; in the data active = activation above about 4.9%;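 also: 0% = median of compound wells and 100% = cells with positive control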
MITF inh: blocks human microphthalmia-associated transcription factor | O75030 | AlphaScreen MITF homodimerization, bead proximity signal | inhibition, % at 2.6 µM | 0.91% of 650,000 active; in the data active = inhibition above about 50%;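 also: 0% = vehicle wells with protein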
Target sequence (O75030 whole entry, looked up): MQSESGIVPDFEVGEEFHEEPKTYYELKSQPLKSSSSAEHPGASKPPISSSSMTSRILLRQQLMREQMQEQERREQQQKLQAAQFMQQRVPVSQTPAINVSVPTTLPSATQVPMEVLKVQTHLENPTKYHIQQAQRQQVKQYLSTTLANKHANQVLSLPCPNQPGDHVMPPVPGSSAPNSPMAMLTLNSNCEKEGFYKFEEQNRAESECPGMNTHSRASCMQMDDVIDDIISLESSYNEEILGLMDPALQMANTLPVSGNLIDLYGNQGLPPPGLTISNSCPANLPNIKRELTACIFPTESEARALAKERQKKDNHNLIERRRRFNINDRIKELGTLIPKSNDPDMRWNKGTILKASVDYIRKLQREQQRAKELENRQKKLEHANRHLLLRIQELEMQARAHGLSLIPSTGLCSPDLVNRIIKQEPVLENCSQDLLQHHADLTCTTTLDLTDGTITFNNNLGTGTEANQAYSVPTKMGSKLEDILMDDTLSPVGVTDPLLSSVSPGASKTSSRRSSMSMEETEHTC
TEAD-YAP block: TEAD-YAP interaction inhibition; HEK-TIYL cells, TEAD-Gal4/YAP UAS-luciferase luminescence; inhibition, % at 9.12 µM; 1.4% of 640,000 active; in the data active = inhibition above about 32%;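 also: 0% = median of test compound wells and 100% = reference inhibitor wells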
* marks the source's active call; other numbers are inactive results. An excerpt weighted towards active compounds, which were near 3.5% of everything screened.

SMILES	FBW7 act	GPR151 activ	MITF inh	TEAD-YAP block
O=C(Nc1nc2c(s1)CCc1ccccc1-2)c1ccco1	0	0	-25	-25
COc1ccc(-c2cncc3ccc(C(=O)N[C@@H](C)c4ccccc4)nc23)cc1	0	-1	-13	50*
C/C(=N\NC(=O)Cc1ccc(Cl)cc1)c1ccc(Cl)s1	0	-1	3	-7
Cc1ccc(-n2nc3c(c2NC(=O)C2CCCC2)CSC3)c(C)c1	1.9*	1	17	4
CCOc1ccc(N/C=C/C(=O)c2ccc(OC)cc2)c([N+](=O)[O-])c1	0	0	-4	43*
Cc1cc(C=C2C(=O)c3ccccc3C2=O)c(C)n1-c1ccc(S(N)(=O)=O)cc1	0	1	-6	6
Cc1cc(NC(=O)CSc2ccc(C(C)(C)C)cc2)no1	0	0	-8	5
Cc1ccc(C(=O)/C=C/Nc2ccc(O)cc2C)cc1	0	-1	11	40*
COc1cc(Nc2nc(NCCCN3CCCC3=O)c3ncn(-c4ccsc4)c3n2)cc(OC)c1OC	0	-1	2	54*
COc1cc(SC)ccc1C(=O)Nc1nccs1	0	-1	15	46*
Cc1cc(F)c(F)cc1C(=O)N1CCN(c2cc(C)c([N+](=O)[O-])cc2F)CC1	0	1	6	-7
Cc1cc(Nc2ccc3c(c2)OCO3)nc(-n2nc(C)cc2C)n1	0	-1	-5	61*
Fc1ccc(-c2c[n+]3c(n2-c2ccccc2)SCC3)cc1	0	1	-8	2
CC(=N/O)/C(C)=N\NC(=O)c1ccccn1	0	-5	4	45*
CC(C)C(=O)NC(c1ccc([N+](=O)[O-])cc1)c1ccc2cccnc2c1O (stereo unspecified)	-1	-2	35	81*
CCOC(=O)C(NC(=O)/C(=C\c1ccc(Br)cc1)NC(=O)c1ccccc1)C(C)O (stereo unspecified)	0	0	-6	-2
Cc1cncc2cccc(NC3CCNC3)c12 (stereo unspecified)	0	0	8	69*
CNS(=O)(=O)c1ccc2c(S(=O)(=O)NC)c(OC)ccc2c1	0	0	-10	6
COc1ccc(-c2cc(C(=O)N/N=C\c3ccc(N(C)C)cc3)[nH]n2)cc1	0	-1	11	45*
CCCC(=O)N1CCC(O)(c2cccc(F)c2)CC1	0	-1	19	5
NC(=O)c1ccccc1N=Cc1ccc(Br)s1	0	3	14	8
COc1cc(C(=O)N/N=C/c2ccc(Br)s2)cc(OC)c1OC	0	1	-3	59*
O=C(N/N=C/c1ccc(O)cc1O)c1ccc(CN2C(=O)c3cccc4cccc2c34)cc1	-1	3	21	33*
Cc1cc(/C=C\c2nc(O)c([N+](=O)[O-])c(=O)[nH]2)c(C)n1-c1ccc(C(=O)O)cc1	0	0	63*	10
O=C(NC1CCN(Cc2ccccc2)CC1)c1ccc(Cn2nnc3ccccc3c2=O)cc1	0	-1	4	35*
SMILES	FBW7 act	GPR151 activ	MITF inh	TEAD-YAP block
O=C(CCl)N=c1sccn1Cc1ccccc1Cl	0	-2	11	39*
O=C(CC1C(=O)NCCN1Cc1ccoc1)NC1Cc2ccccc2C1 (stereo unspecified)	0	-1	3	4
COc1ccc(/C=C2\SC(=O)N(CCC(=O)O)C2=O)c(OC)c1	0	0	10	64*
Cc1ccccc1CS(=O)(=O)c1ccc(C(=O)N2CCCCCC2)cc1[N+](=O)[O-]	1	-1	14	9
CCOC(=O)C1=C(C)N=c2s/c(=C/c3ccc(N4CCN(C)CC4)o3)c(=O)n2C1c1cc(OC)c(OC)c(OC)c1 (stereo unspecified)	0	-1	14	18
COCc1c(C(=O)N/N=C\c2ccc(O)cc2O)nnn1-c1nonc1N	0	2	34	19
Nc1c(S(=O)(=O)O)cc(Nc2ccc(Nc3nc(Cl)nc(Nc4ccc(S(=O)(=O)O)cc4)n3)c(S(=O)(=O)O)c2)c2c1C(=O)c1ccccc1C2=O	0	-2	61*	11
Cc1ccc(NC(=O)C2C3NC(=O)NC2(C)Oc2ccc(Cl)cc23)c(C)c1 (stereo unspecified)	0	2	13	-5
O=C(CSc1nc2[nH]ncc2c(=O)[nH]1)Nc1ccc2c(c1)OCCO2	0	2	7	12
C=CCSc1nnc(-c2c(C)nc3c(C)cccn23)n1C	0	-1	-2	0
CCOC(=O)N1CCc2c(sc(NC(=O)Cc3ccccc3)c2C(N)=O)C1	0	-1	17	-3
CCc1c(C)nc2c(C(=O)NCCc3ccccc3)c[nH]n2c1=O	0	4	1	3
Cn1nnc(-c2ccc(Nc3nccc(-c4cc(C#N)cc(N5CCCC(O)C5)c4)n3)cc2)n1 (stereo unspecified)	0	1	0	63*
Cc1cccc(Cn2cc(SCC(=O)NCc3ccco3)c3ccccc32)c1	0	3	-4	36*
CCN(CC)c1nc(Nc2ccccc2)nc(Nc2nc3ccccc3n2C)n1	1	-1	4	-3
